S-ASM inh: blocks human secretory acid sphingomyelinase. 0.006% of 340,000 active. AID 504937. placental ASM, HMU-PC fluorogenic substrate, 60 min. Potency, µM (top dose mostly 57.5 µM), actives largely listed as inhibitors
Target sequence (P17405 47-631 limits assumed): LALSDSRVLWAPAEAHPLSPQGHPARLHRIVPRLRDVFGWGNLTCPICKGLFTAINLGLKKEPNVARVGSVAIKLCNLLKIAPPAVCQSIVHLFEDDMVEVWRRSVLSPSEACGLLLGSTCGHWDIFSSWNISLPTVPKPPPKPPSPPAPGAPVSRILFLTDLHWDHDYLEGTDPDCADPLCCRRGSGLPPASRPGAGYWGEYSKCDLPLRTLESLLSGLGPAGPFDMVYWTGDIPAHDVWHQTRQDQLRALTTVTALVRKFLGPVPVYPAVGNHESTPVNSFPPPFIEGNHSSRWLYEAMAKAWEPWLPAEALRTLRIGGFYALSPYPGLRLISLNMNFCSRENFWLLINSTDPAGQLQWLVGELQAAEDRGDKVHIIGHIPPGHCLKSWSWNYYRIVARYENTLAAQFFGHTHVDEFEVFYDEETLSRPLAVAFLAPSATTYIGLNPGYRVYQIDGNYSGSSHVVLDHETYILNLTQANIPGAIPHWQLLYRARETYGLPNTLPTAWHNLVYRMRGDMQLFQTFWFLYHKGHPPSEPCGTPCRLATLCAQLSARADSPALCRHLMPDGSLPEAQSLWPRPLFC
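Fluorescence read-out (Ex 386 nm, Em 447 nm) after stopping the reaction at pH 10. Enzyme: ASM from human placenta; substrate HMU-PC0, 9 uM final; 60 min, 37 °C. Compound preincubation 10 min, ambient temperature.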
TSHR antag: antagonists of human thyroid stimulating hormone receptor; 0.2% of 330,000 active; P16473; AID 504810; activity change, negative = inhibition, % at 11.5 µM; TSHR-expressing cells, TSH-stimulated cAMP HTRF, 2 h; stronger effect = lower value;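 active = activity change below a set negative limit, meaning inhibition stronger than a set level, cut at about -70% in these data; inconclusive = activity change between two set negative limits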
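Inhibition of cAMP made by TSHR-expressing cells under TSH stimulation (4nM final, EC80; 2 h, 37 deg C) is quantified with a one-step lysis HTRF kit, anti-cAMP cryptate versus cAMP-d2.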
Apoferritin bind: candidate novel general anesthetic via apoferritin binding; AID 485281; 0.074% of 350,000 active; apoferritin/1-aminoanthracene competitive binding, fluorescence; Potency, µM (titrated, usually from 77.5 µM), most hits filed as inhibitors; P02791; note: nearly all actives have a fitted effect of over 20% in size
Target sequence (P02791 2-175 limits assumed): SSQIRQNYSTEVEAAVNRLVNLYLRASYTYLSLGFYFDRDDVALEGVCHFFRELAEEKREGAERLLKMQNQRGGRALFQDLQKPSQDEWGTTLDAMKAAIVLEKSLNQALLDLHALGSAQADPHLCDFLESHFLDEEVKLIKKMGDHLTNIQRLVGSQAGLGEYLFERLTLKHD
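10 uM apoferritin + 50% sat. 1-AMA, PBS; cpd 10 min RT; Ex380/Em535 endpoint; normalized to free probe vs complex; 4-param Hill fit; propofol titration as pos. ctrl.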
PTAP TSG101 blk: blocks PTAP/TSG101 interaction to inhibit HIV-1 budding. 340,000 tested, under 10 active. Potency, µM (top dose mostly 115 µM), actives largely listed as inhibitors. Q99816. Fluorescence polarization, FITC-PTAP peptide / Tsg101 binding; active = well fitted inhibition curve with a large enough effect in the main read-out, with a control signal flat, not every such curve was filed as active; inconclusive = small, poorly fitted or top-dose-only effect, or effect the other way, or a change in a side signal; inactive = no such curve, though single readings can be large or run the other way
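Fluorescence anisotropy tracks displacement of a FITC-tagged PTAP peptide (50 nM) from the Tsg101 binding domain (10 uM), following a 20 min room-temperature incubation at pH 7.5.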
BRCA1 expr up: BRCA1 expression activation | 1.1% of 380,000 active | MCF7-BRCA1-FFLuc reporter, luminescence, 48 h; response scale: scaled: vehicle 0%, 10 µM genistein 100% | Potency, µM (series often up to 46.1 µM), hits mostly activators; note: nearly all actives have a fitted effect of over 80% in size
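Using MCF7 cells harboring a BRCA1 firefly luciferase reporter, plated 2 h before compound pinning, the screen measured luminescence after 48 h incubation. Responses were normalized to DMSO and 10 microM genistein, then fitted for concentration-effect.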
Hits are given with their value. In the library only some 1.2% were active in any assay of this set; here they are far more common. Unless noted, calls come from the whole dose curve; as a rule, active = well fitted curve in the direction sought with a large enough effect; inconclusive = small, poorly fitted or top-dose-only effect, or another doubt; inactive = no such curve, though single readings can be large; an effect the other way counts as inactive or inconclusive.

How did CCc1c2c(nc3ccc(OC(=O)N4CCC(N5CCCCC5)CC4)cc13)-c1cc3c(c(=O)n1C2)COC(=O)C3(O)CC (stereo not given) do in these assays?
Apoferritin bind: inactive

Results for C=C1C2(C(=O)Nc3nccs3)CCC(C2)C1(C)C (stereo not given) ?
S-ASM inh: inactive; TSHR antag: inactive; Apoferritin bind: 7.9µM; PTAP TSG101 blk: inactive; BRCA1 expr up: inactive

What do the screens show for `Cc1cc(NCCCN)nc(-c2ccccc2O)n1`?
S-ASM inh: inactive; TSHR antag: inactive; Apoferritin bind: inactive; PTAP TSG101 blk: inactive; BRCA1 expr up: 3.5µM

What do the screens show for `Nc1nc(SCc2ccccc2Cl)[nH]c(=O)c1-c1ccccc1`?
S-ASM inh: inactive; TSHR antag: inactive; Apoferritin bind: inactive; PTAP TSG101 blk: inactive; BRCA1 expr up: inactive

What do the screens show for `C=C1C=C(C(F)F)n2ncc(C(=O)Nc3ccc(Br)cc3C(F)(F)F)c2N1`?
BRCA1 expr up: inactive

How did O=[N+]([O-])c1ccc2nc(N3CCCC3)sc2c1 do in these assays?
S-ASM inh: inactive; TSHR antag: inactive; Apoferritin bind: inactive; PTAP TSG101 blk: inactive; BRCA1 expr up: 8.9µM

Results for O=C(Cc1ccc(OCCCCc2ccccc2)cc1)NO ?
BRCA1 expr up: inactive

What do the screens show for `O=c1n(Cc2ccccc2Cl)nc2n1-c1ccccc1SC2`?
S-ASM inh: inactive; TSHR antag: inactive; Apoferritin bind: inactive; PTAP TSG101 blk: inactive; BRCA1 expr up: 11.2µM

How did COc1cccc(N2CCN(c3cnc4ccccc4n3)CC2)c1 do in these assays?
S-ASM inh: inactive; TSHR antag: inactive; Apoferritin bind: inactive; PTAP TSG101 blk: inactive; BRCA1 expr up: 2µM

Results for Clc1ccc(C=NN2CCCCCC2)cc1Cl ?
S-ASM inh: inactive; PTAP TSG101 blk: inactive; BRCA1 expr up: 8.9µM

Results for O=C(Cc1cccs1)N/N=C/C(Br)=C/c1ccccc1 ?
S-ASM inh: inactive; TSHR antag: inactive; Apoferritin bind: inconclusive; BRCA1 expr up: 5µM

What do the screens show for `CC1CCCN(C(=O)CNC(=O)c2sc3ccccc3c2Cl)C1` (stereo not given)?
S-ASM inh: inactive; TSHR antag: inactive; PTAP TSG101 blk: inactive; BRCA1 expr up: inconclusive

Results for COc1ccc(C2=Nn3c(nnc3-c3ccc(OC)c(OC)c3)SC2)c(OC)c1 ?
Apoferritin bind: inactive

Results for C=CCc1cccc(C=Nc2cccn3cc(-c4ccccc4)nc23)c1O ?
S-ASM inh: inactive; TSHR antag: inactive; Apoferritin bind: inactive; PTAP TSG101 blk: inactive; BRCA1 expr up: 11.2µM

What do the screens show for `Cc1cc(OCCN2CCOCC2)ccc1Cl`?
S-ASM inh: inactive; TSHR antag: inactive; Apoferritin bind: inactive; PTAP TSG101 blk: inactive; BRCA1 expr up: 12.6µM

What do the screens show for `CNc1nc(C#N)nc(Nc2ccccc2)n1`?
Apoferritin bind: inactive

What do the screens show for `Cn1c(SCc2ccccc2)nnc1-c1cnccn1`?
S-ASM inh: inactive; TSHR antag: inactive; Apoferritin bind: inactive; PTAP TSG101 blk: inactive; BRCA1 expr up: inconclusive

Results for CN(C)/C=C/C(=O)c1ccc(-n2cccc2)cc1 ?
S-ASM inh: inactive; TSHR antag: inactive; Apoferritin bind: inactive; PTAP TSG101 blk: inactive; BRCA1 expr up: 7.9µM

How did COc1ccc(-c2cn3nc(SCC(=O)NC4CCCCC4)ccc3n2)cc1 do in these assays?
S-ASM inh: inactive; TSHR antag: inactive; Apoferritin bind: inactive; PTAP TSG101 blk: inactive; BRCA1 expr up: 1.26µM

How did C[n+]1c(/C=C/c2ccc(N)cc2)sc2ccccc21 do in these assays?
BRCA1 expr up: inactive

How did Cc1ccc(OCc2nc(-c3ccccc3)no2)cc1 do in these assays?
S-ASM inh: inactive; TSHR antag: inactive; Apoferritin bind: inactive; PTAP TSG101 blk: inactive; BRCA1 expr up: 8.9µM

What do the screens show for `CC(/C=C/c1ccccc1)=N/O`?
S-ASM inh: inactive; TSHR antag: inactive; Apoferritin bind: inconclusive; PTAP TSG101 blk: inactive; BRCA1 expr up: inactive

What do the screens show for `c1ccc(COc2ccc(OCCn3cncn3)cc2)cc1`?
S-ASM inh: inactive; Apoferritin bind: inactive; PTAP TSG101 blk: inactive; BRCA1 expr up: inactive

How did Cc1cccc(OCC(=O)Nc2nc3ccc([N+](=O)[O-])cc3s2)c1 do in these assays?
S-ASM inh: inactive; TSHR antag: inactive; Apoferritin bind: inactive; PTAP TSG101 blk: inactive; BRCA1 expr up: inactive

What do the screens show for `CC(=O)n1nc(-c2ccco2)nc1SCc1ccccc1`?
S-ASM inh: inactive; TSHR antag: inactive; Apoferritin bind: inconclusive; PTAP TSG101 blk: inactive; BRCA1 expr up: 11µM

Results for O=CC(=O)c1ccc(F)cc1 ?
BRCA1 expr up: inactive

How did O=C(C[n+]1ccc2ccccc2c1)c1ccc(O)c(O)c1 do in these assays?
BRCA1 expr up: inactive

Results for Cn1c(-c2ccc(F)cc2)cc2onc(-c3c(F)cccc3Cl)c2c1=O ?
S-ASM inh: inactive; TSHR antag: inactive; PTAP TSG101 blk: inactive; BRCA1 expr up: 2µM

Results for Cc1cccc(-c2noc(CSc3ccccc3)n2)c1 ?
S-ASM inh: inactive; TSHR antag: inactive; Apoferritin bind: inconclusive; PTAP TSG101 blk: inactive; BRCA1 expr up: 3.16µM

How did Cc1ccc(NNC(=O)c2cc(C(C)(C)C)nn2Cc2ccccc2)cc1 do in these assays?
S-ASM inh: inactive; TSHR antag: inactive; Apoferritin bind: inactive; PTAP TSG101 blk: inactive; BRCA1 expr up: inactive

How did c1ccc(-c2ccc(OCCCn3cncn3)cc2)cc1 do in these assays?
S-ASM inh: inactive; TSHR antag: inactive; Apoferritin bind: inactive; PTAP TSG101 blk: inactive; BRCA1 expr up: 11µM

What do the screens show for `CCOC(=O)c1sc(=NC(=O)c2ccco2)n(C)c1C`?
S-ASM inh: inactive; TSHR antag: inactive; Apoferritin bind: inactive; PTAP TSG101 blk: inactive; BRCA1 expr up: inactive

How did CCCc1cc(C(=O)NCCc2ccccc2)no1 do in these assays?
S-ASM inh: inactive; TSHR antag: inactive; Apoferritin bind: inactive; PTAP TSG101 blk: inactive; BRCA1 expr up: 3.98µM

What do the screens show for `C=C(C)c1sc(-c2ccccc2)nc1C`?
S-ASM inh: inactive; PTAP TSG101 blk: inactive; BRCA1 expr up: inactive

How did Cc1csc(NC(=O)Cc2ccc(Cl)cc2)n1 do in these assays?
S-ASM inh: inactive; PTAP TSG101 blk: inactive; BRCA1 expr up: inconclusive

How did N/C(=N\OC(=O)C1CCCCC1)c1ccncc1 do in these assays?
S-ASM inh: inactive; TSHR antag: inactive; Apoferritin bind: inactive; PTAP TSG101 blk: inactive; BRCA1 expr up: inactive

What do the screens show for `O=c1oc(C2(O)CCCCC2)cc2ccc(/C=C/c3ccc(F)cc3)cc12`?
S-ASM inh: inactive; TSHR antag: -79.0; PTAP TSG101 blk: inactive; BRCA1 expr up: inactive

High-throughput results from PubChem BioAssay.
